Test results as given in PubChem BioAssay (EPA / NIEHS).
Records with an inconclusive call do not appear. Active and inactive are the calls of the source. The calls were made as follows, unless noted: active = hit-call score of the fitted dose curve at least 0.9, where 1 is the maximum; inactive = score below 0.9.

Legend:
[1] = read-out: Interleukin-8 (IL8), CXCL8 (gene 3576); assay: BSK_3C_IL8: BioMAP Diversity Plus: 3C Assay for Interleukin-8 (IL8) Biomarker Activity (AID 2283020); conditions: primary human endothelial cells (HUVEC); actives raise or lower the signal
In short: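 IL-8 was measured by ELISA in HUVEC cultures 24 h after chemical dosing, with gain or loss of signal fitted relative to DMSO. Parallel SRB total-protein staining tracked overt cytotoxicity.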

[2] = read-out: Monokine induced gamma interferon (MIG), CXCL9 (gene 4283); assay: BSK_3C_MIG: BioMAP Diversity Plus: 3C Assay for Monokine induced gamma interferon (MIG) Biomarker Activity (AID 2283021); conditions: primary human endothelial cells (HUVEC); actives raise or lower the signal
In short: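 ELISA measurement of MIG in human umbilical vein endothelial cells 24 h after treatment. Cytotoxicity tracked by SRB staining in parallel cultures; gain or loss of signal fitted relative to DMSO.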

[3] = BSK_3C_SRB: Viability Assessment in the BioMAP Diversity Plus: 3C Assay (AID 2283023); conditions: primary human endothelial cells (HUVEC);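 also: fitted both ways against DMSO so a hit may be signal rise or drop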
In short: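 Cytotoxicity readout in parallel HUVEC 3C cultures: after 24 h compound exposure, cells fixed with 10% TCA, stained with 0.1% SRB and read at 560 nm. Gain or loss relative to DMSO fitted.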

[4] = read-out: Matrix Metallopeptidase 1 (MMP1), MMP1 (gene 4312); assay: BSK_BE3C_MMP1: BioMAP Diversity Plus: BE3C Assay for Matrix Metallopeptidase 1 (MMP1) Biomarker Activity (AID 2283024); conditions: primary human bronchial epithelial cells; actives raise or lower the signal
In short: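 ELISA measurement of MMP-1 after 24 h compound exposure of primary human bronchial epithelial cells. Changes in either direction fitted relative to DMSO; parallel SRB staining checked overt cytotoxicity.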

[5] = BSK_3C_Vis: BioMAP Diversity Plus: 3C Assay for Morphology Visualization (AID 2283025); conditions: primary human endothelial cells (HUVEC);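 also: fitted both ways so gain or loss versus DMSO counts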;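 as to AC50: light microscopy image of cell morphology used as background control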
In short: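 Light-microscopy visualization of HUVEC cultures at 24 h post-treatment, with DMSO as baseline for bidirectional fitting.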

[6] = read-out: Pselectin, SELP (gene 6403); assay: BSK_4H_Pselectin: BioMAP Diversity Plus: 4H Assay for Pselectin Biomarker Activity (AID 2283026); conditions: primary human endothelial cells (HUVEC); actives raise or lower the signal
In short: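 ELISA of surface P-selectin on HUVEC, 24 h after dosing, with parallel SRB staining (0.1% after 10% TCA fixation, 560 nm) for overt cytotoxicity. Activity fitted in both directions relative to DMSO.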

[7] = BSK_4H_SRB: Viability Assessment in the BioMAP Diversity Plus: 4H Assay (AID 2283027); conditions: primary human endothelial cells (HUVEC);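 also: cells exposed to compound for 24 h before staining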;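 as to AC50: curves fitted both ways versus DMSO so AC50 may be loss or gain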
In short: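 Cytotoxicity read-out in primary human endothelial cells: after 24 h compound exposure, cells were TCA-fixed (10%), stained with 0.1% SRB and absorbance taken at 560 nm. Values fitted in both directions relative to DMSO.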

[8] = BSK_BE3C_SRB: Viability Assessment in the BioMAP Diversity Plus: BE3C Assay (AID 2283028); conditions: primary human bronchial epithelial cells;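 as to AC50: fitted both ways so AC50 may mark signal gain or loss versus DMSO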
In short: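 Cytotoxicity read-out: SRB (0.1%) staining of TCA-fixed (10%) human lung bronchial epithelial cells, absorbance 560 nm, 24 h post-dosing. Curves fitted both directions relative to DMSO.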

[9] = read-out: Thrombomodulin, THBD (gene 7056); assay: BSK_3C_Thrombomodulin: BioMAP Diversity Plus: 3C Assay for Thrombomodulin Biomarker Activity (AID 2283029); conditions: primary human endothelial cells (HUVEC); actives raise or lower the signal
In short: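 ELISA measurement of thrombomodulin on HUVEC surface 24 h after chemical dosing; activity fitted in both directions relative to DMSO vehicle.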

[10] = target: human Vitamin D Receptor (VDR), VDR (gene 7421) (UniProt P11473); assay: ATG_VDR_TRANS: Attagene TRANS-FACTORIAL HepG2 Assay for human Vitamin D Receptor (VDR) (AID 2283022; active = hit-call score of the fitted dose curve at least 0.9, where 1 is the maximum)
Sequence of human Vitamin D Receptor (VDR), VDR (gene 7421) (P11473 whole entry, looked up, the tested form may be a part): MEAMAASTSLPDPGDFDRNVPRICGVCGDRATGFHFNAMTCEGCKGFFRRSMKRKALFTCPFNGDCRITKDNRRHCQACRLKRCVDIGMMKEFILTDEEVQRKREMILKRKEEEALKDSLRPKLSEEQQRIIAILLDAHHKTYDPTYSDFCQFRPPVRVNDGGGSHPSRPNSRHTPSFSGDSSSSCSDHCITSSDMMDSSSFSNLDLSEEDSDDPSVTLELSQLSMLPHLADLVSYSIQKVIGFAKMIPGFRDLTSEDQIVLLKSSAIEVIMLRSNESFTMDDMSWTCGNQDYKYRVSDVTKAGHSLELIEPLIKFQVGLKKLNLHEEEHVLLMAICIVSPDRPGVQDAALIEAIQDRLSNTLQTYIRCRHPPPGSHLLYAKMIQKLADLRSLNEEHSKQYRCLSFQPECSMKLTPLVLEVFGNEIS
In short: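 Transactivation by an exogenous VDR-Gal4 chimera in transiently transfected HepG2 cells was measured as reporter transcript level 24 hours after chemical treatment. RT-PCR products were analysed by capillary electrophoresis and fitted in the positive direction relative to DMSO.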

| SMILES | outcome [1] | outcome [2] | outcome [3] | outcome [4] | outcome [5] | outcome [6] | outcome [7] | outcome [8] | outcome [9] | outcome [10] | AC50 [5] | AC50 [7] | AC50 [3] | AC50 [6] | AC50 [8] | AC50 [4] | AC50 [9] |
| --- | --- | --- | --- | --- | --- | --- | --- | --- | --- | --- | --- | --- | --- | --- | --- | --- | --- |
| COc1ccc(-c2ccccc2)cc1NNC(=O)OC(C)C | inactive | inactive | inactive | inactive | inactive | inactive | inactive | inactive | inactive | – | – | – | – | – | – | – | – |
| COCC(=O)N(c1c(C)cccc1C)C(C)C(=O)OC (stereo not given) | inactive | inactive | inactive | inactive | inactive | inactive | inactive | inactive | inactive | – | – | – | – | – | – | – | – |
| Cn1c(-c2ccccc2)cc(-c2ccccc2)[n+]1C | inactive | inactive | inactive | inactive | – | inactive | – | inactive | inactive | inactive | 9.8 µM (active) | 1.65 µM (active) | – | – | – | – | – |
| COC(=O)c1c(C(F)F)nc(C(F)(F)F)c(C2=NCCS2)c1CC(C)C | inactive | inactive | – | inactive | inactive | inactive | – | – | inactive | inactive | – | 36.5 µM (active) | 33.3 µM (active) | – | – | – | – |
| CCOc1nc(C(Cl)(Cl)Cl)ns1 | inactive | inactive | inactive | inactive | inactive | inactive | inactive | inactive | inactive | inactive | – | – | – | – | – | – | – |
| Clc1nc(Cl)nc(Nc2ccccc2Cl)n1 | inactive | inactive | inactive | inactive | inactive | inactive | inactive | – | inactive | inactive | – | – | – | – | – | – | – |
| COCc1cnc(C2=NC(C)(C(C)C)C(=O)N2)c(C(=O)O)c1 (stereo not given) | inactive | inactive | inactive | inactive | inactive | inactive | inactive | inactive | inactive | inactive | – | – | – | – | – | – | – |
| COP(=S)(OC)Oc1ccc([N+](=O)[O-])c(C)c1 | inactive | inactive | – | inactive | – | inactive | inactive | – | inactive | inactive | 39 µM (active) | – | 16.5 µM (active) | – | – | – | – |
| Nc1c(Cl)c(F)nc(OCC(=O)O)c1Cl | inactive | inactive | inactive | inactive | inactive | inactive | inactive | inactive | inactive | – | – | – | – | – | – | – | – |
| CC(C)Nc1nc(Cl)nc(NC(C)C)n1 | inactive | inactive | inactive | inactive | inactive | inactive | inactive | – | inactive | inactive | – | – | – | – | – | – | – |
| CC1(C)C(C(=O)OC(C#N)c2cccc(Oc3ccccc3)c2)C1(C)C (stereo not given) | inactive | inactive | – | inactive | – | – | inactive | – | inactive | inactive | 39 µM (active) | – | 10.1 µM (active) | 12.9 µM (active) | 6.87 µM (active) | – | – |
| CNC(=O)Oc1cccc2ccccc12 | inactive | inactive | – | inactive | – | – | inactive | – | inactive | inactive | 13.7 µM (active) | – | 12.4 µM (active) | 16.7 µM (active) | – | – | – |
| CS(=O)(=O)c1ccc(C(=O)C2C(=O)CCCC2=O)c([N+](=O)[O-])c1 | inactive | inactive | inactive | inactive | inactive | inactive | inactive | inactive | inactive | – | – | – | – | – | – | – | – |
| CCN(CC)c1nc(C)cc(OP(=S)(OC)OC)n1 | inactive | inactive | – | – | inactive | inactive | inactive | inactive | inactive | inactive | – | – | 29.4 µM (active) | – | – | 20 µM (active) | – |
| CCOc1nc(F)cc2nc(S(=O)(=O)Nc3c(Cl)cccc3Cl)nn12 | inactive | inactive | inactive | inactive | inactive | inactive | inactive | inactive | inactive | inactive | – | – | – | – | – | – | – |
| CC(C)(C)C(=O)C(Oc1ccc(Cl)cc1)n1cncn1 (stereo not given) | inactive | inactive | inactive | inactive | inactive | inactive | inactive | inactive | inactive | – | – | – | – | – | – | – | – |
| Cc1c(COC(=O)[C@@H]2[C@H](/C=C(\Cl)C(F)(F)F)C2(C)C)cccc1-c1ccccc1 | inactive | inactive | – | inactive | – | – | inactive | inactive | – | – | 0.28 µM (active) | – | 11.7 µM (active) | 12.3 µM (active) | – | – | 4.98 µM (active) |
| CCOP(=S)(OCC)Oc1nc(Cl)n(C(C)C)n1 | inactive | inactive | inactive | inactive | inactive | inactive | inactive | – | – | inactive | – | – | – | – | – | – | 3.97 µM (active) |
| O=C(O)c1c(Cl)ccc2cc(Cl)cnc12 | inactive | inactive | inactive | inactive | inactive | inactive | inactive | inactive | inactive | – | – | – | – | – | – | – | – |
| CN/C(=N\[N+](=O)[O-])NCc1cnc(Cl)s1 | inactive | inactive | inactive | inactive | inactive | inactive | inactive | – | inactive | inactive | – | – | – | – | – | – | – |
| O=C(Nc1ccccc1-c1ccc(Cl)cc1)c1cccnc1Cl | inactive | inactive | inactive | inactive | – | inactive | inactive | inactive | inactive | – | 39 µM (active) | – | – | – | – | – | – |
